Test [1] is described as follows: small molecules captured by biotinylated probe aFSTL3 – biochemical, small-molecule microarray, fluorescence 635/667, stem cell growth factor project, primary screen (AID 1064).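 Further: measures binding of the biotinylated anti-FSTL3 antibody to printed compounds.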 The settings on record: higher = more signal.
A short description of test [2]: binders from COS7 lysate, DM2A8 probe, primary screen, torsin A project, cell lysate, small-molecule microarray, fluorescence 635/667 (AID 1065). The note with it: higher = more signal, COS7 lysate expressing mutant human TOR1A.
Test [3] is described as follows: small molecules captured by biotinylated probe aFGF2 – biochemical, small-molecule microarray, fluorescence 635/667, stem cell growth factor project, primary screen (AID 1067).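 Further: measures binding of biotinylated aFGF2 protein to printed compounds on slides; z-score merges feature fluorescence and signal-to-noise across triplicate slides.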 The settings on record: higher = more signal.
The nature of test [4]: small molecules captured by biotinylated probe aFGF10 – biochemical, small-molecule microarray, fluorescence 635/667, stem cell growth factor project, primary screen (AID 1071).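 Further: score merges 667 nm spot intensity and signal to noise from triplicate slides.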 The settings on record: higher = more signal.
Test [5] addresses Neurogenic locus notch homolog protein 2 (Homo sapiens) (UniProt Q04721). Put plainly: small molecules binding Notch2 protein – biochemical, small-molecule microarray, 635 nm fluorescence, stem cell growth factors, primary screen (AID 1073). The settings on record: higher = more signal.
For test [6], the target named is Pro-neuregulin-1, membrane-bound isoform (Homo sapiens) (UniProt Q02297). Put plainly: small molecules binding neuregulin-1 protein – biochemical, small-molecule microarray, fluorescence 635/667, psychiatric disease protein project, primary screen (AID 1075).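 Further: score combines 667 nm spot fluorescence with signal to noise.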 The settings on record: NRG1 binding, 635 nm fluorescence, higher = more signal.
Test [7] concerns Neuregulin-1 EGF-like domain. Put plainly: small molecules binding NRG1 EGF domain – biochemical, small-molecule microarray, 635 nm fluorescence, primary screen (AID 1081).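 Further: binding of the protein to compounds printed on small-molecule microarray slides.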 The note with it: higher = more signal.
The nature of test [8]: FRG1 expression reporter modulators in myotubes – cell-based, C2C12 myotubes, firefly/Renilla luciferase, luminescence, FRG1 inhibition for FSHD, primary screen (AID 1084). The note with it: FRG1 promoter luciferase, higher = more signal, called active from +8 up or from −8 down.
A short description of test [9]: small molecules captured by biotinylated probe aFST – biochemical, small-molecule microarray, fluorescence 635/667, stem cell growth factor project, primary screen (AID 1086).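 Further: score merges 667 nm fluorescence with signal-to-noise of each printed compound spot.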 The settings on record: higher = more signal.
The nature of test [10]: binders of probe aHhip on microarray, primary screen, stem cell growth factor project, biochemical, small-molecule microarray, fluorescence 635/667 (AID 1087).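 Further: score merges spot fluorescence at 667nm with spot signal to noise ratio.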 The settings on record: higher = more signal.
Test [11] deals with PRMT1 (protein arginine N-methyltransferase 1). Put plainly: small molecules binding arginine methyltransferase PRMT1 – biochemical, small-molecule microarray, 635 nm fluorescence, primary screen (AID 1088).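 Further: binding of Prmt1 protein to compounds spotted on small-molecule microarray slides.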 The note with it: higher = more signal.
Test [12] in a line: growth effects on S. cerevisiae YJM789 – YJM789 clinical isolate, OD600, 24 h, basal, primary screen (AID 1089).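 Further: growth of clinical yeast isolate S. cerevisiae YJM 789 seeded 1000 cells per well; test concentration not given here.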 The settings on record: higher = more signal, called active from +8 up or from −8 down.
Test [13] can be described thus: S. pombe growth modifiers, basal conditions – strain 972, OD600, 24 h, no modulator, primary screen (AID 1090).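 Further: basal condition with compound alone and no growth modifier present; test concentration not given here.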 The settings on record: S. pombe 972 growth, higher = more signal, called active from +8 up or from −8 down.
The nature of test [14]: budding yeast growth modifiers under rapamycin – strain BY4716, OD600, 96 h, primary screen (AID 1091). Further: test concentration not given here. The note with it: S. cerevisiae BY4716 + rapamycin, higher = more signal, called active from +8 up or from −8 down.
In test [15] the target is Torsin-1A-interacting protein 2 (Homo sapiens) (UniProt Q8NFQ8). Put plainly: small molecules binding lysate-expressed LULL1 – cell lysate, human LULL1 lysate, 635/667 nm fluorescence, primary screen (AID 1092).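 Further: probe is lysate of COS7 cells overexpressing human LULL1; score merges per-feature 667 nm fluorescence with signal-to-noise.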 The settings on record: small-molecule microarray, hLULL1 lysate binding, 635 nm fluorescence; higher = more signal.
Test [16] is described as follows: optical density change of DRC41 E. coli – strain DRC41, OD650, 24 h, E. coli filamentation project, primary screen (AID 1093).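 Further: MC1000 strain lacking acrAB efflux and sulA so SOS filamentation is blocked; test concentration not given here.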 The note with it: E. coli DRC41 growth, higher = more signal, called active from +8 up or from −8 down.
The nature of test [17]: probe aLefty2 binding to arrayed compounds – biochemical, biotinylated probe, 635/667 nm fluorescence, primary screen (AID 1094).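 Further: score merges spot fluorescence near 667 nm with spot signal-to-noise ratio.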 The note with it: small-molecule microarray, higher = more signal.
Test [18] has as its system Noggin (protein binding on small-molecule microarray). Put plainly: small molecules binding Noggin protein – biochemical, 635/667 nm fluorescence, primary screen (AID 1095).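 Further: score merges 667 nm feature fluorescence with signal to noise over triplicate slides.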 The note with it: 635 nm fluorescence, higher = more signal.
Test [19] has as its target Neurogenic locus notch homolog protein 3 (Homo sapiens) (UniProt Q9UM47). Put plainly: small molecules binding NOTCH3 protein – biochemical, 635/667 nm fluorescence, primary screen (AID 1096). The settings on record: small-molecule microarray, 635 nm fluorescence, higher = more signal.
Test [20] in a line: probe aEGFR binding to arrayed compounds – biochemical, biotinylated probe, 635/667 nm fluorescence, primary screen (AID 1097).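 Further: probe is a biotinylated anti-EGFR antibody binding compounds printed on slides; score combines fluorescence near 667 nm and signal to noise of each spot.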 The settings on record: small-molecule microarray, higher = more signal.

Calls of active or inactive are those of the source.

Chain of Neurogenic locus notch homolog protein 3 (Homo sapiens) (Q9UM47 whole entry, looked up): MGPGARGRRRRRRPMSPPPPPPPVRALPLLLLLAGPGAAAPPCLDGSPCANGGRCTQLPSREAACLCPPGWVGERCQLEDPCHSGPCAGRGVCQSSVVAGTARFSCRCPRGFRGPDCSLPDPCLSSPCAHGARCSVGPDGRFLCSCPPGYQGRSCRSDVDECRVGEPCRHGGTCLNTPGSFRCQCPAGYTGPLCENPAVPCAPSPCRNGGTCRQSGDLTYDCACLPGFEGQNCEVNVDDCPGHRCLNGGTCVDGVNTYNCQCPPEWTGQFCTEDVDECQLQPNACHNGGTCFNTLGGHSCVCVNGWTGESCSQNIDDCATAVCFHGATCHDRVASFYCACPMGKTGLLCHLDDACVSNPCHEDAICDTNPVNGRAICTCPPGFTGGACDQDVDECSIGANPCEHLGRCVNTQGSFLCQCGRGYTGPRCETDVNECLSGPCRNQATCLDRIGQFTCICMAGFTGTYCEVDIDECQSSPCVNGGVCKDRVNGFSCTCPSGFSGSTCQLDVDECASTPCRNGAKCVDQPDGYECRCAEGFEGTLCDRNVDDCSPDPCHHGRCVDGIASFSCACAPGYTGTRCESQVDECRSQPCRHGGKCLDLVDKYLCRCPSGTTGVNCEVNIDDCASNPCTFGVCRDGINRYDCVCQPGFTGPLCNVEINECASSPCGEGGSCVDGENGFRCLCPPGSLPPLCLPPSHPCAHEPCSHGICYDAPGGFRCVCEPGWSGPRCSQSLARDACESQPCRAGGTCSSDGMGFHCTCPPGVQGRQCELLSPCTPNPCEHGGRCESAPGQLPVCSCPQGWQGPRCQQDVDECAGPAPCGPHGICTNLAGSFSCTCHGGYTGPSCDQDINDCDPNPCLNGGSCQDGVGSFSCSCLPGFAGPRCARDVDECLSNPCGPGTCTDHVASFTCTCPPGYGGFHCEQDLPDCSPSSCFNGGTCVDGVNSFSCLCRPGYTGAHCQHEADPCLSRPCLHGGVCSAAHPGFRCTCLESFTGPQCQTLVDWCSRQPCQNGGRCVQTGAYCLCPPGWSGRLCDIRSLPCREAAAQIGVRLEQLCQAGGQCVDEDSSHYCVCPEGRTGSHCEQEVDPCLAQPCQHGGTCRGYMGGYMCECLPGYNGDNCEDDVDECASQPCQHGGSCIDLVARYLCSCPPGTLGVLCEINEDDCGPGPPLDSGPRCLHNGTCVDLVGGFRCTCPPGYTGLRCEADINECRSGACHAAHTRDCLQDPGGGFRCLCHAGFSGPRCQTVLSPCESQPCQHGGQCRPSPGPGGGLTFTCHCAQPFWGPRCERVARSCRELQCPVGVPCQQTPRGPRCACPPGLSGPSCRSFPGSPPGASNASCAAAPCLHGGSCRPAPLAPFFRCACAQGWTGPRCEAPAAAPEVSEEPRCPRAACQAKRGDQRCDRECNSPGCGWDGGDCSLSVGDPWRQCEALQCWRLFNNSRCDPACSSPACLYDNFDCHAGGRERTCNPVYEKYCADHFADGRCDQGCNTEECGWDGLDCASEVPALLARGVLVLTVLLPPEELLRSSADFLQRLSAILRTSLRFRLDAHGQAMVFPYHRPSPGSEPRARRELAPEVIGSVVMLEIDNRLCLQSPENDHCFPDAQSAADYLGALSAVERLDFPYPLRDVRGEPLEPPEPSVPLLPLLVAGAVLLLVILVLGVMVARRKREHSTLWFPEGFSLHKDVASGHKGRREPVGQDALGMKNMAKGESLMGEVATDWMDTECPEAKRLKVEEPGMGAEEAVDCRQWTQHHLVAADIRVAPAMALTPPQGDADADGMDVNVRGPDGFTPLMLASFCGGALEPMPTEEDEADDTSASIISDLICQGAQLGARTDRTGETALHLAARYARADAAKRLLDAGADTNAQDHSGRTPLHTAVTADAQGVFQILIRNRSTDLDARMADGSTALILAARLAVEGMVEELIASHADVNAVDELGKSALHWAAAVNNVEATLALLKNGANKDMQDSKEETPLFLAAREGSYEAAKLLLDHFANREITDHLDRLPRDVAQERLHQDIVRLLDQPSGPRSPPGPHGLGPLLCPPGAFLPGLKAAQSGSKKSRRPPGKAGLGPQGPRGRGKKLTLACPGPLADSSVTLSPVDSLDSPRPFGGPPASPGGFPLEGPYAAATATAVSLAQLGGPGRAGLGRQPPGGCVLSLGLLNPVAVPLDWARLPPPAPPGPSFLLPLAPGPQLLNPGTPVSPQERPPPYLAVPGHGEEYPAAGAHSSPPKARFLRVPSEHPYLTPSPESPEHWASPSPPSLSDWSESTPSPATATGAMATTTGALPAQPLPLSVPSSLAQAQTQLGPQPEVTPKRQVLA
Chain of Pro-neuregulin-1, membrane-bound isoform (Homo sapiens) (Q02297 whole entry, looked up, the tested form may be a part, canonical isoform): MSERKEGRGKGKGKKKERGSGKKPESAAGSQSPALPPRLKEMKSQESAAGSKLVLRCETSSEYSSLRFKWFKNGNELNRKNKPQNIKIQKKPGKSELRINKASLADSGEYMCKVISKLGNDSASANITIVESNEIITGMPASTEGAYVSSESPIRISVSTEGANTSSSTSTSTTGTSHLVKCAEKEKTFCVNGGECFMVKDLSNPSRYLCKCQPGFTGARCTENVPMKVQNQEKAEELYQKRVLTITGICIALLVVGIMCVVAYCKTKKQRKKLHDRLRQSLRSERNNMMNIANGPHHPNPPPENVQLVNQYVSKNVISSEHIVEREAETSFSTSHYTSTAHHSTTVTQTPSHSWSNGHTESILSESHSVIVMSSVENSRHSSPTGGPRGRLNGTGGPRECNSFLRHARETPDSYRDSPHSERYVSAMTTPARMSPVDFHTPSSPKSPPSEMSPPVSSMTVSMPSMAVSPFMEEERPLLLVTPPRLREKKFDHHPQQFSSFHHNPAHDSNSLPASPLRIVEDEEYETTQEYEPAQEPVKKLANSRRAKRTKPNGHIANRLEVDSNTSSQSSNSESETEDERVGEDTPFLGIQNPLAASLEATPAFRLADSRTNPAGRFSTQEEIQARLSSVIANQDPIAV
Chain of Torsin-1A-interacting protein 2 (Homo sapiens) (Q8NFQ8 whole entry, looked up): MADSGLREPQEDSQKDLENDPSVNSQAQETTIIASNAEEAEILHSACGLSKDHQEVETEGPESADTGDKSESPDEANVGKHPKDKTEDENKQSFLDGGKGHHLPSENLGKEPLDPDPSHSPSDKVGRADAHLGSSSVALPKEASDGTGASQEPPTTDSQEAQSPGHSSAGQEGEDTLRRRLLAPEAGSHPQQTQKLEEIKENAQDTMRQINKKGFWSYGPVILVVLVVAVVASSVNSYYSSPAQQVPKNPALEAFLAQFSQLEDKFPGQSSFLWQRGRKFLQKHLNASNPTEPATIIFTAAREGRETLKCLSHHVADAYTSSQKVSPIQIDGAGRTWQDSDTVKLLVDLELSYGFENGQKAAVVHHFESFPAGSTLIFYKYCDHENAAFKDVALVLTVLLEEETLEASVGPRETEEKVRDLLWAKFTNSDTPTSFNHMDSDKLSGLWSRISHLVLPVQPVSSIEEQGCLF

Regarding `CC(C)C[C@@H]1NC(=O)[C@@H]2C[C@H](C(=O)NCCCCCNC(=O)CS)[C@H](c3cccc(OCCO)c3)N2C1=O`, the composite z-score was 0.0138 in test [1]; 1.55 in [2]; -0.0332 in [3]; 0.355 in [4]; 0.947 in test [5]; 1.35 in test [6]. The composite z-score in test [7] was 1.29; in [9] it was 0.35; in test [10] it was -0.286; in [11] it was 1.55; in test [15], 2.23; in test [17] it was -0.0153. The composite z-score in [18] came out at 1.44; in test [19] it was 1.06; in test [20], 0.133. Also, the z-score in test [8] was 0.152 (inactive); in test [12], -1.66 (inactive); in [13], -0.926 (inactive); in test [14], -0.565 (inactive); in test [16] it was 2.24 (inactive).

With `COCCOC(=O)N1C(=O)[C@@]2(c3cc(C#CCCO)ccc31)[C@H](c1ccccc1OCCO)N1[C@H](c3ccccc3)[C@H](c3ccccc3)OC(=O)[C@H]1[C@@H]2C(=O)NC[C@H](O)c1ccccc1`, the composite z-score was -0.138 in [1]; 2.15 in test [2]; -0.105 in test [3]; 0.365 in [4]; 0.3 in [5]; 1.12 in test [6]. The composite z-score in [7] was 1.06; in [9], 0.555; in [10] it was 0.0623; in test [11] it was 1.56; in [15], 1.29; in test [17], -0.0898. Moreover, the results for the composite z-score in [18], in test [19] and in test [20] were 1.71, 0.99 and 0.0533, respectively. The z-score in [8] was -2.36 (inactive); in test [12], -0.524 (inactive); in test [13], -1.14 (inactive); in test [14], 2.23 (inactive); in test [16] it was 3.51 (inactive).

For `O=C1O[C@@H](c2ccccc2)[C@@H](c2ccccc2)N2[C@@H](c3ccc(OCCO)cc3)[C@]3(C(=O)Nc4ccc(C#CC5(O)CCCCCC5)cc43)[C@@H](C(=O)NC[C@H](O)c3ccccc3)[C@H]12`, the composite z-score is 0.0882 in test [1]; 1 in test [2]; -0.0258 in test [3]; 1.06 in test [4]; 1.42 in test [5]; 1.43 in test [6]. Further, the composite z-score is 1.26 in test [7]; 0.934 in test [9]; -0.191 in test [10]; 1.55 in [11]; 2.3 in [15]; 0.0844 in test [17]. Further, the composite z-score in test [18] was 0.982; in test [19], 1.04; in [20] it was -0.0332. For the same compound, the z-score in test [8] is -0.222 (inactive); in [12], 1.24 (inactive); in test [13] it was 1.21 (inactive); in test [14], 5.49 (inactive); in test [16], 3.13 (inactive).

Consider `CC(C)C[C@@H]1NC(=O)[C@@]23C(=O)N[C@@H](Cc4ccccc4)C2[C@H](C)[C@@]2(C)O[C@H]2C3/C=C/CC/C=C/CNC(=O)[C@@H](C)NC1=O` (stereo not given in full), for which the composite z-score was -0.574 in test [1]; 0.408 in test [2]; -0.178 in [3]; 0.408 in test [4]; 0.578 in test [5]; -0.418 in test [6]. Also, the composite z-score was 0.635 in test [7]; 0.17 in test [9]; 0.21 in [10]; 0.118 in test [11]; -0.664 in [15]; -0.19 in test [17]. Further, the figures for the composite z-score in test [18], in [19] and in test [20] were 1.28, 0.71 and -0.162, respectively. Also, the z-score in test [8] was -1.05 (inactive); in [12], 0.395 (inactive); in test [13] it was -0.619 (inactive); in test [14] it was -0.697 (inactive); in test [16] it was 2.82 (inactive).

`CC(C)NC(=O)[C@@H]1c2ccccc2C(=O)N(Cc2cc(F)cc(C(F)(F)F)c2)[C@H]1c1ccc(CO)cc1`: the composite z-score in [1] is 1.02; in test [2], -0.197; in test [3] it was -0.141; in test [4], -1.12; in test [5] it was -0.636; in [6] it was 0.433. Moreover, the composite z-score is 0.844 in test [7]; 0.136 in test [9]; -0.149 in [10]; -0.305 in [11]; 2.48 in test [15]; 0.0071 in test [17]. In addition, the composite z-score in [18] was -1.34; in test [19], -0.706; in [20], 0.0629. Besides, the z-score in [8] is 0.842 (inactive); in test [12] it was -0.354 (inactive); in test [13], -0.92 (inactive); in test [14] it was -1.17 (inactive); in test [16], 1.52 (inactive).

As for `CCN(CC)c1ccc(N2CC=CC34O[C@@H]5C=CCOC(=O)[C@@H]5[C@H]3C(=O)N(C(CO)C(C)C)[C@@H]4C2=O)cc1` (stereo not given in full), the composite z-score was 0.277 in [1]; -0.866 in test [2]; -0.134 in test [3]; -0.241 in [4]; -0.835 in test [5]; -0.367 in [6]. Also, the composite z-score is -0.805 in [7]; -0.609 in test [9]; -0.134 in test [10]; -0.755 in [11]; -0.952 in test [15]; -0.138 in [17]. The composite z-score in test [18] is -0.544; in [19] it was -1.02; in test [20], -0.253. For the same compound, the z-score was 0.232 (inactive) in test [8]; 1.01 (inactive) in test [12]; -0.635 (inactive) in test [13]; 1.07 (inactive) in [14]; 1.59 (inactive) in [16].

Consider `CCCCC(=C=CC[C@@H](O)c1ccc(OCCO)cc1)C[C@@H](O)c1cc(Cl)cc(Cl)c1O`, for which the composite z-score in test [1] was -0.12; in test [2], 0.0464; in [3] it was -0.0924; in test [4], 0.458; in test [5], -0.0054; in test [6] it was 1.26. The composite z-score in [7] was 0.597; in test [9] it was 0.0049; in [10] it was 0.0007; in test [11] it was 0.21; in test [15], 1.36; in [17], -0.057. Moreover, the composite z-score in test [18] is 0.988; in [19], -0.174; in [20] it was 0.24. Besides, the z-score in [8] was -2.98 (inactive); in [12], -2.58 (inactive); in test [13], -6.3 (inactive); in test [14], -1.39 (inactive); in test [16], 1.97 (inactive).

As to `CCN(CC)c1ccc(N2CC=CC34O[C@@H]5C=CCOC(=O)[C@@H]5[C@H]3C(=O)N(C(C)CO)[C@@H]4C2=O)cc1` (stereo not given in full), the composite z-score is 0.652 in test [1]; -0.893 in test [2]; -0.171 in [3]; -0.784 in [4]; -1.58 in test [5]; 0.392 in test [6]. Further, the composite z-score in [7] is 0.344; in test [9], -0.278; in [10], -0.0296; in [11], -1.48; in test [15], -0.151; in test [17], -0.0592. The composite z-score is -1.39 in [18], -0.894 in test [19] and -0.252 in test [20]. The z-score in test [8] is 0.403 (inactive); in test [12], -0.185 (inactive); in test [13], -1.4 (inactive); in [14] it was -0.8 (inactive); in test [16] it was 1.7 (inactive).

Regarding `COCCCNC(=O)[C@@]1(Cc2ccccc2)N=C(c2ccc(OCCCO)cc2)O[C@H]1c1ccccc1N=[N+]=[N-]`, the composite z-score in [1] came out at 1.38; in test [2] it was 0.768; in test [3], 0.269; in [4], 0.727; in test [5], 1.14; in test [6] it was 0.276. For the same compound, the composite z-score in test [7] was 1.13; in test [9] it was 0.836; in test [10], -0.121; in [11], 0.85; in test [15] it was 2.47; in test [17], 0.612. The results for the composite z-score in [18], in test [19] and in test [20] were 1.89, 0.773 and 0.247, respectively. The z-score in test [8] was -1.37 (inactive); in test [12], 0.448 (inactive); in [13], -0.051 (inactive); in test [14], 2.71 (inactive); in test [16], 1.59 (inactive).

Values taken from PubChem BioAssay.
